Laboratory results published in PubChem BioAssay (Tox21).
A number with no mark means an inactive call. Records with an inconclusive call do not appear. Where a call stands in place of a potency, no number is given. Activity calls are given as the source filed them. Unless noted, calls follow the shape of the dose curve; as a rule, active = well fitted curve in the direction sought with a large enough effect in the repeat runs; inconclusive = weak or mixed curves; inactive = no such curve, though single readings can be large; an effect the other way counts as inactive or inconclusive.

What was measured:
[1] = target: Thyrotropin receptor (Homo sapiens) (UniProt P16473); test: qHTS assay to identify small molecule agonists of the thyroid stimulating hormone receptor (TSHR) signaling pathway (AID 1224843; calls by dose curve; also: nearly all actives have a fitted effect of over 45% in size)
Procedure, shortened: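 HEK293 cells stably bearing the thyrotropin receptor were plated at 800 cells/well and challenged with compound (30 min, RT). Accumulated cAMP was quantified via cAMP-d2 competing for cryptate-tagged antibody.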

[2] = qHTS assay to identify small molecule agonists of the hypoxia (HIF-1) signaling pathway - cell viability counter screen (AID 1224844; calls by dose curve; also: nearly all actives have a fitted effect of over 50% in size)
Procedure, shortened: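 Tox21 10K compounds were added to HRE-bla ME-180 cells (0.5% dialyzed FBS) and incubated 17 hrs at 37C; ATP-based CellTiter-Glo luminescence then reported cell viability in the same wells.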

[3] = qHTS assay to identify small molecule agonists of H2AX (AID 1224845; active = well fitted activation curve with a large enough effect in the signal ratio in the repeat runs, not every such curve was filed as active; the % refers to the signal ratio)
Procedure, shortened: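 Phospho-H2AX Ser139 measured by HTRF (ex 320 nm; em 665 and 620 nm) after 24 hr antibody incubation. Compounds, 15 concentrations, 0.76% DMSO, were applied to CHO-K1 cells for 3hr at 37C before lysis.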

[4] = qHTS assay to identify small molecule agonists of the hypoxia (HIF-1) signaling pathway (AID 1224846; active = well fitted activation curve with a large enough effect in the signal ratio in the repeat runs, not every such curve was filed as active; the % refers to the signal ratio)
Procedure, shortened: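 Steps: seed ME-180 HRE-bla cells (2,000/well, 0.5% dialyzed FBS); incubate 5 hrs at 37C; pin-transfer compounds or DMSO; incubate 17 hrs; add LiveBLAzer B/G substrate CCF4-AM; measure reporter activation by FRET.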

[5] = qHTS assay to identify small molecule agonists of H2AX - cell viability counter screen (AID 1224847; calls by dose curve; also: top concentration of the series differs between compounds; nearly all actives have a fitted effect of over 30% in size)
Procedure, shortened: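 Read-out: CellTiter-Glo luminescence, 30 min RT. Cells: wild-type CHO-K1, 1000/well, 10% FBS, plated overnight at 37C. Treatment: 15 concentrations, 3 hr, 37C, 0.76% DMSO.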

[6] = qHTS assay to identify small molecule antagonists of the estrogen related receptor (ERR) signaling pathway from Tox21 library (AID 1224848); also: nearly all actives have a fitted effect of over 50% in size; also: potency is read from the fitted curve at half-maximal effect
Procedure, shortened: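 Reading was by luminescence 30 min after ONE-Glo addition. Before that, ERR cells at 2,000 per well had rested 6 h at 37 C/5% CO2 and then received pin-tooled compounds in DMSO for 18 h at 37 C.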

[7] = qHTS RealTime-Glo MT Cell Viability Assay in HepG2 cells - 24 hour (AID 1224867); also: nearly all actives have a fitted effect of over 50% in size
Procedure, shortened: (§1)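 Compound treatment began 5 h after plating HepG2 cells (600/well) with NanoLuc luciferase and prosubstrate. Plates stayed at 37 C for 40 h; luminescence was captured at six time points, 0 h through 40 h.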

[8] = qHTS RealTime-Glo MT Cell Viability Assay in HEK293 cells - 32 hour (AID 1224868); also: top concentration of the series differs between compounds; nearly all actives have a fitted effect of over 50% in size
Procedure, shortened: (§2)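 Quantitative high-throughput screen of the Tox21 10K library in HEK293: cells and RealTime-Glo reagents plated together, compound added at 5 h, luminescence monitored through 40 h at 37 C.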

[9] = qHTS RealTime-Glo MT Cell Viability Assay in HepG2 cells - 40 hour (AID 1224870); also: nearly all actives have a fitted effect of over 50% in size
Procedure, shortened: (§3)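 Real-time viability: cells seeded at 600 per well together with NanoLuc and cell-permeant prosubstrate, compounds added after 5 h incubation. Luminescence tracked at 0, 8, 16, 24, 32 and 40 h of exposure.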

[10] = A CellTox Green Cytotoxicity Assay to monitor cytotoxicity in HEK293 cells - 40 hour (AID 1224871); also: nearly all actives have a fitted effect of over 45% in size
Procedure, shortened: (§4)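 Cytotoxicity was tracked continuously in HEK293 cells by a DNA-binding dye excluded from viable cells. Compounds were transferred in DMSO 5 h after seeding; fluorescence was recorded at intervals up to 40 h.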

[11] = qHTS RealTime-Glo MT Cell Viability Assay in HEK293 cells - 16 hour (AID 1224872)
Procedure, shortened: as §2

[12] = qHTS RealTime-Glo MT Cell Viability Assay in HEK293 cells - 40 hour (AID 1224874); conditions: RealTime-Glo luminescence; max response: hits give low values; also: nearly all actives have a fitted effect of over 50% in size
Procedure, shortened: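 Nonlytic bioluminescent viability monitoring. HEK293 at 600 cells/well with reagent; 5 h settle; compound transfer by pintool; plates held at 37 C and read at set time points.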

[13] = A CellTox Green Cytotoxicity Assay to monitor cytotoxicity in HEK293 cells - 24 hour (AID 1224875); also: nearly all actives have a fitted effect of over 45% in size
Procedure, shortened: as §4

[14] = A CellTox Green Cytotoxicity Assay to monitor cytotoxicity in HepG2 cells - 16 hour (AID 1224876); also: nearly all actives have a fitted effect of over 45% in size
Procedure, shortened: (§5)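 Real-time, homogeneous cytotoxicity readout: dead-cell DNA staining by CellTox Green in HepG2 monolayers, fluorescence measured at timed intervals up to 40 h of continuous compound exposure.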

[15] = qHTS RealTime-Glo MT Cell Viability Assay in HepG2 cells - 32 hour (AID 1224877); also: nearly all actives have a fitted effect of over 55% in size
Procedure, shortened: as §1

[16] = A CellTox Green Cytotoxicity Assay to monitor cytotoxicity in HepG2 cells - 24 hour (AID 1224878); also: nearly all actives have a fitted effect of over 45% in size
Procedure, shortened: as §5

[17] = A CellTox Green Cytotoxicity Assay to monitor cytotoxicity in HepG2 cells - 40 hour (AID 1224879); also: nearly all actives have a fitted effect of over 40% in size
Procedure, shortened: as §5

[18] = A CellTox Green Cytotoxicity Assay to monitor cytotoxicity in HEK293 cells - 0 hour (AID 1224869); also: nearly all actives have a fitted effect of over 50% in size
Procedure, shortened: as §4

[19] = qHTS assay to identify small molecule agonists of the estrogen related receptor (ERR) signaling pathway from Tox21 library (AID 1224849; calls by dose curve; also: nearly all actives have a fitted effect of over 15% in size); conditions: ERR reporter cell line, ONE-Glo luciferase, 18 h; at 92.4 µM (top of the series) unless noted
Procedure, shortened: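 Agonist signal is luciferase luminescence from an ERR reporter cell line treated 18 h at 37 C with DMSO-dissolved compounds, read 30 min after ONE-Glo addition at room temperature.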

[20] = qHTS RealTime-Glo MT Cell Viability Assay in HepG2 cells - 8 hour (AID 1224873); also: nearly all actives have a fitted effect of over 55% in size
Procedure, shortened: as §3

Thyrotropin receptor (Homo sapiens), sequence (P16473 whole entry, looked up): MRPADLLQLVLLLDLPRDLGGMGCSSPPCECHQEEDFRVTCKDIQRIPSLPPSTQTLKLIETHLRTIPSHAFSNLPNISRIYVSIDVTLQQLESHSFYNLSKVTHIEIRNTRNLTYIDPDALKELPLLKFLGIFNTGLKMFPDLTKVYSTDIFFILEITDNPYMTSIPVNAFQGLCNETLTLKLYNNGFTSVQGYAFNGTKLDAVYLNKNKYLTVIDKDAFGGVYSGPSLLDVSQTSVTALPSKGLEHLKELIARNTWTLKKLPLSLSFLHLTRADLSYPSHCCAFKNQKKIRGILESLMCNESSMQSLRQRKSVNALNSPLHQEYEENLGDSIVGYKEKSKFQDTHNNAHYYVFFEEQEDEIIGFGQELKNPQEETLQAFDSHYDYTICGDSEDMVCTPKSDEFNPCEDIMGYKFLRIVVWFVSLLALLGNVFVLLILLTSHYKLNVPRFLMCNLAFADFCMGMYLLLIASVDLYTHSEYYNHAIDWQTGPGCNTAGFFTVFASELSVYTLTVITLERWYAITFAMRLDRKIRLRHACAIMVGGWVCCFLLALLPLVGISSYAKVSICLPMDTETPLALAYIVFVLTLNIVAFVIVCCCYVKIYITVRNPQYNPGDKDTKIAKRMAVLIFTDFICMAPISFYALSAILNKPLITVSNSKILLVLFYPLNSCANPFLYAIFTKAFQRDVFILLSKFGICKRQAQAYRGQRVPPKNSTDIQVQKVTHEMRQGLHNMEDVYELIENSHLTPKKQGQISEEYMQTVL

SMILES	Potency [1]	Potency [2]	Potency [3]	outcome [4]	Potency [5]	Potency [6]	Potency [7]	Potency [8]	Potency [9]	Potency [10]	Potency [11]	max response [12] [%]	Potency [13]	Potency [14]	Potency [15]	Potency [16]	Potency [17]	Potency [18]	activity change, positive = activation [19]	Potency [20]
O=C(O)c1ccccc1NCCc1ccccc1	inactive	inactive	inactive	inactive	inactive	inactive	inactive	inactive	inactive	inactive	inactive	-0.281	inactive	inactive	inactive	inactive	inactive			
CO[Si](C)(OC)OC	inactive	inactive	inactive	inactive	inactive		inactive		inactive	inactive	inactive	2.67	inactive	inactive	inactive	inactive		inactive		
CN1Cc2cc(C(=O)N3CCC(C4CCNCC4)CC3)ccc2N[C@@H](CC(=O)O)C1=O	inactive	inactive	inactive	inactive	inactive	inactive	inactive		inactive		inactive	0.441	inactive	inactive	inactive	inactive	inactive	inactive	7.88% [at 42.5 µM]	inactive
N#C/C(=C1/SC[C@@H](c2ccc(Cl)cc2Cl)S1)n1ccnc1	inactive	inactive	inactive	inactive	inactive	23.7 µM (active)	inactive	inactive	inactive	inactive	inactive	-23.1	inactive	inactive	inactive	inactive	inactive	inactive	-40.9% [at 42.5 µM]	
C/C(=N/NC(=O)c1ccncc1)C(=O)O	inactive	inactive	inactive	inactive	inactive		inactive	inactive	inactive	inactive	inactive		inactive		inactive	inactive	inactive	inactive		inactive
CC(=O)Oc1ccc(C(=C2CCCCC2)c2ccc(OC(C)=O)cc2)cc1	inactive	inactive	inactive	inactive	inactive		inactive	inactive	inactive	inactive	inactive	4.82	inactive	inactive	inactive	inactive	inactive	inactive		inactive
CCOCCn1c(C2CCN(CCc3ccc(C(C)(C)C(=O)O)cc3)CC2)nc2ccccc21	inactive	inactive	inactive	inactive	inactive		inactive	inactive	inactive	inactive	inactive	0.952	inactive		inactive			inactive		
